Results with a measured potency or affinity are listed apart. Inconclusive results are not listed. Active and inactive are the calls of the source.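 Rule for the calls: active = compounds lowering the FRET ratio whose fitted half-maximal concentration is at most twice their top tested dose; inconclusive = flat partial drop between 30 and 70 percent, or bad fit; inactive = the rest.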
Biological target: Voltage-dependent L-type calcium channel subunit alpha-1D (Homo sapiens) (UniProt Q01668)
Assay: disruptors of CaV1.3 IQ/ICDI domain association – cell-based, HEK293, YFP-IQ/CFP-ICDI FRET, cherry-picks, dose response (AID 1053205)
Settings: HEK293 YFP-IQ/CFP-ICDI FRET ratio, 10 min; series mostly up to 35 µM

Sequence of Voltage-dependent L-type calcium channel subunit alpha-1D (Homo sapiens) (Q01668 whole entry, looked up, the tested form may be a part): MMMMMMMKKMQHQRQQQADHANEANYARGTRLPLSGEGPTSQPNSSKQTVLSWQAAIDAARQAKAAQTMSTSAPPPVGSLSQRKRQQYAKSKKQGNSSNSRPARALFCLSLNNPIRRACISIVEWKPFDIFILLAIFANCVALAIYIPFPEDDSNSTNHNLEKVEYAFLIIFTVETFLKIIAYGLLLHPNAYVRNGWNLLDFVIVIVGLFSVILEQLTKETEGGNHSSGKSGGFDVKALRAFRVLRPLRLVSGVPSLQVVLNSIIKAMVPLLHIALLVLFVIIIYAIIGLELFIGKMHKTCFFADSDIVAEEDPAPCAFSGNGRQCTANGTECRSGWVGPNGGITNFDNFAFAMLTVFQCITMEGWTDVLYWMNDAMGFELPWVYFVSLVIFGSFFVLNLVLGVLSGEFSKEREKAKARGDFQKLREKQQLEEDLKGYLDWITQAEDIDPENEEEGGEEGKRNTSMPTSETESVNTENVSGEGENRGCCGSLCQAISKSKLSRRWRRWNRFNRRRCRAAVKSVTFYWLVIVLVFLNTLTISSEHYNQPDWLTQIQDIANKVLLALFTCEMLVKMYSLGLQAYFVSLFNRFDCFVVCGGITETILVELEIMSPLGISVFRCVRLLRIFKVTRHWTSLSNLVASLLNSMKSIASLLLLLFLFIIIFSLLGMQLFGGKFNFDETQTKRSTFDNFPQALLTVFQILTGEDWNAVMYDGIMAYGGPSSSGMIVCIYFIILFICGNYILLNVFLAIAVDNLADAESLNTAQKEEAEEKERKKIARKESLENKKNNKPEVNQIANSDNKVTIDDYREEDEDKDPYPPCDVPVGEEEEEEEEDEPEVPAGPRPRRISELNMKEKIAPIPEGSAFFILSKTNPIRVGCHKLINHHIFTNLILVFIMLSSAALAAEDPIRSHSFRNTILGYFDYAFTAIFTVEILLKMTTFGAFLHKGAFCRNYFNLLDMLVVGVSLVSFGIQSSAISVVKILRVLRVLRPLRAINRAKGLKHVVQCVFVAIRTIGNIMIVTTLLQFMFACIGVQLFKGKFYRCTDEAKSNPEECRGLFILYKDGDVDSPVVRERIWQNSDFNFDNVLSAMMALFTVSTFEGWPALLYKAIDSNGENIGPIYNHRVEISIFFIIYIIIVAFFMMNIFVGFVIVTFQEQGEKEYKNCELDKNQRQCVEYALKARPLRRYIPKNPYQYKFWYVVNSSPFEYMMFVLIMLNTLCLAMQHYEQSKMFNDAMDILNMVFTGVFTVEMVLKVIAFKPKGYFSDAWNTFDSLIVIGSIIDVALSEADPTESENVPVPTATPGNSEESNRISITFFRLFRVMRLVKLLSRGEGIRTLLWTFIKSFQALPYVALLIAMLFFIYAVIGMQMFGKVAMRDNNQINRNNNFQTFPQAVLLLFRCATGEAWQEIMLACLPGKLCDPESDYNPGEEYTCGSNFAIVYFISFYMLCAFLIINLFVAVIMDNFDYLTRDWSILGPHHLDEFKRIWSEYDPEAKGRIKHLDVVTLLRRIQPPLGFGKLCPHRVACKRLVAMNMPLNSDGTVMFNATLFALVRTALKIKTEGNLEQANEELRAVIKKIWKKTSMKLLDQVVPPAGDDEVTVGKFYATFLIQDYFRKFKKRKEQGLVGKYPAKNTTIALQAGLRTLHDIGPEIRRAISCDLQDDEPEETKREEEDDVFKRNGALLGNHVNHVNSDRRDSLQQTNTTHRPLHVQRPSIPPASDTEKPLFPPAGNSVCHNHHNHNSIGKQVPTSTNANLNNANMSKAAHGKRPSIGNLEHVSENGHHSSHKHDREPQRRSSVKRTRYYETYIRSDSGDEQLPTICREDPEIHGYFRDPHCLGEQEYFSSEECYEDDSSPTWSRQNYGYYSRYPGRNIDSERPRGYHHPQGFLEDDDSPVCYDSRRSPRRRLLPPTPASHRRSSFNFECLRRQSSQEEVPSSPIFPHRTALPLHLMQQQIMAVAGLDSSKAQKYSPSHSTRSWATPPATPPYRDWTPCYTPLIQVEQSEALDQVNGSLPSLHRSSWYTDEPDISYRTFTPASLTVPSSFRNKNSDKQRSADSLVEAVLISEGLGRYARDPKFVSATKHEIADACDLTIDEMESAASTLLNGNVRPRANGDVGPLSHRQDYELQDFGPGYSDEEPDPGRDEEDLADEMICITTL

outcome, inactive:
Cc1c(O)ccc2cc(S(=O)(=O)c3ccccc3)c(=O)oc12
C=CCn1c(=N)c(C#N)cc2c(=O)n3ccccc3nc21
N#C/C(=C\c1ccco1)C(=O)Nc1cccc2ncccc12
COc1cc(C2C3=C(CC(C)(C)CC3=O)N(C)C3=C2C(=O)CC(C)(C)C3)cc(Br)c1O
O=C(/C=C/c1ccccc1)C1=C(O)C(=O)N(CCO)C1c1ccc2c(c1)OCO2 (configuration not stated)
CCN1C(=O)c2cccc3c(S(=O)(=O)N(C)C)ccc1c23
O=C(O)c1ccc(N/N=C/c2ccc(-c3ccccc3Cl)o2)cc1
CCc1nc2ccc(C(=O)NCCc3c[nH]c4ccccc34)cn2c1N(C=O)CCC(C)C
COc1ccc(C(=O)Oc2cc(N)n(S(=O)(=O)c3ccccc3)n2)cc1
CSc1ccc(Cl)c(C(=O)N2CCOc3ccccc32)c1
COc1ccc(-[n+]2c(C)cc(/C=C3\Sc4ccccc4N3C)cc2C)cc1
Cc1ccc(NC(=O)Nc2ccnc(-c3cccnc3)n2)cc1
CC1CCN(C(=O)COc2cccc3c2CCN(Cc2ccccc2)C3=O)CC1
CCN(CC)c1ccc2cc(S(=O)(=O)c3ccc(Cl)cc3)c(=O)oc2c1
CN(C)C(=O)CSc1nc2ccc(C(=O)c3ccccc3)cc2[nH]1
N#Cc1c(NCCCO)nc(NCc2ccccc2)c2c1CCN(Cc1ccccc1)C2
C/C(=N\NC(=O)CC#N)c1cc2ccc(O)cc2oc1=O
COCc1cc(C)nc(SCC(=O)Oc2ccc(Cl)cc2)c1C#N
Cc1c(C(=O)NCc2cccc(C(F)(F)F)c2)sc(=O)n1Cc1ccc(C(=O)N(C)C)cc1
O=C(Cc1csc(-c2ccccc2)n1)NCc1ccccc1F
COCCNC(=O)c1cc2c(=O)n3cccc(C)c3nc2n(Cc2ccncc2)c1=N
Cc1cc(C)nc(SCC(=O)Nc2ccc(S(=O)(=O)Nc3onc(C)c3C)cc2)n1
O=c1[nH]c2ccccc2nc1/C=C/c1ccccc1
NC(=O)c1c(NC(=O)Cc2ccccc2)sc2c1CCN(Cc1ccccc1)C2
N=c1oc2cc(O)ccc2cc1C(=O)Nc1ccc(Br)cc1
CNC(=O)c1ccc(NC(=O)c2cccc(C(F)(F)F)c2)cc1
Nn1c(SCC(=O)N2CCCC2)nnc1-c1cccs1
COc1ccc(CCN=C(N)NS(=O)(=O)c2ccc(F)cc2)cc1
COc1c(Cl)cc(-c2noc(C)c2C(=O)NCc2ccc3c(c2)OCO3)cc1Cl
Cc1oc(/N=C/c2ccc(O)cc2O)c(C#N)c1C
CSC1=NSC2=NC(=O)/C(=C/c3coc4ccc(O)cc4c3=O)C(=N)N12
CN1CCN(c2nc3ccccn3c(=O)c2/C=C(\C#N)S(=O)(=O)c2ccccc2)CC1
O=c1oc2cc(O)ccc2cc1S(=O)(=O)c1ccccc1
Cn1cc(C(c2ccccc2OCC(=O)O)c2cn(C)c3ccccc23)c2ccccc21
Cc1cc(OC(=O)c2ccccc2Cl)ccc1N1C(=O)CCC1=O
Cn1cccc1/C=N/NC(=O)c1sc2cc(Cl)ccc2c1Cl
Cn1nc(-c2ccc(Cl)cc2)c2cc(C(=O)N3CCN(c4ccccc4)CC3)sc21
